Measurements published in paper PMC5540273 (PLoS ONE, 2017).

Tested on: T1, ERK3
T1 construct: gene MAPK6
Settings: concentration: 1 μM,replicates: in singlicate; n = 1
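Also: KINOMEscan kinase panel screen.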

In order of falling “%Inh” value:
1. CCN(CC)CCOc1ccc(Nc2ncc3cc(-c4c(Cl)cccc4Cl)c(=O)n(C)c3n2)cc1 [SB-601273]  100%
2. Cc1cc2cn[nH]c2cc1-c1cccc2c(N)c(C(N)=O)nnc12  37%
3. CCN(CC)CCCCNc1ncc2cc(-c3c(Cl)cccc3Cl)c(NC(=O)NC(C)(C)C)nc2n1  36%
4. C=CC(=O)Nc1cc2c(Nc3ccc(F)c(Cl)c3)ncnc2cc1OCCCN1CCOCC1 [GW781483]  36%
5. CN(C)CC(O)COc1ccc(Nc2nccc(-c3cnn4nc(N5CCOCC5)ccc34)n2)cc1 (stereo not drawn) [GW767488]  32%
6. NC(=O)c1cc(-c2ccccc2)cc2c(C3CCNCC3)c[nH]c12 [GSK301362]  11%
7. Cc1ccc(-n2nc(C(C)(C)C)cc2NC(=O)Nc2ccc(OCCN3CCOCC3)c3ccccc23)cc1 [GW839464]  11%
8. Cc1n[nH]c2ccc(-c3cc(OC[C@@H](N)Cc4ccccc4)cnc3-c3ccoc3)cc12.O=C(O)C(F)(F)F.O=C(O)C(F)(F)F [GSK507358]  7%
9. O=C(NCCNc1ccnc(NCc2ccc(F)cc2)n1)c1cc2ccccc2s1 [GSK1379944]  3%
10. Cc1occc1-c1nc(N)c(OC[C@@H](N)Cc2c[nH]c3ccccc23)cc1-c1cc2c(C)n[nH]c2cn1 [GSK1660450]  2%
11. Cl.Cl.NC[C@H](Cc1ccc(C(F)(F)F)cc1)NC(=O)c1cc(Br)c(-c2ccnc3[nH]ccc23)s1 [GSK1487252]  0%
12. Nc1nc(Nc2ccccc2)cc(-c2ccc3c(N)n[nH]c3c2)n1 [GSK2225749]  0%
13. CC(C)Nc1cc(-c2ccc3c(N)n[nH]c3c2)nc(N)n1 [GSK2221681]  0%
14. CC(C)N1C(=O)Cc2cc(Nc3ncc(C(F)(F)F)c(NCc4cccc(S(C)(=O)=O)c4)n3)ccc21  0%
15. Cl.Cl.NC[C@H](CC1CCCCC1)NC(=O)c1cc(Br)c(-c2ccnc3[nH]ccc23)s1 [GSK1581427]  0%
16. C[C@@H]1CCN(C(=O)CC#N)C[C@@H]1N(C)c1ncnc2[nH]ccc12  0%
17. Cl.Oc1cc(-c2nc(-c3ccccc3)[nH]c2-c2ccncc2)ccc1Cl [SB-386023]  0%
18. O=C(NCCCN1CCOC1=O)c1cnc(NCc2cc(Cl)ccc2Cl)nc1NC1CCCC1  0%
19. Cc1cc(C(=O)Nc2ccc(Oc3ccc4nc(NC(=O)C5CC5)cn4n3)cc2)nn1-c1ccccc1  0%
20. Cl.Cl.Nc1nc(-c2ccc3c(N)n[nH]c3c2)cc(N2CCCC(NC(=O)c3ccccc3)C2)n1 (stereo not drawn) [GSK2286775]  0%
21. Cc1ccc2c(-c3ccncc3)c(-c3ccc(F)cc3)nn2c1.Cl [GW461484]  0%
22. COc1ccc(C[C@@H](CN)NC(=O)c2cc(Br)c(-c3ccnc4[nH]ccc34)s2)cc1.Cl.Cl [GSK1389063]  0%
23. CN(C)CCOc1ccc(-c2cc(-c3c[nH]nc3-c3ccccn3)ccn2)cc1 [GW835314]  0%
24. CNC(=O)c1ccccc1Sc1ccc2c(/C=C/c3ccccn3)n[nH]c2c1  0%
25. CCn1c(-c2nonc2N)nc2c(C#CC(C)(C)O)nc(OCCN)cc21.Cl.Cl [GSK902056]  0%
26. C[C@H]1Oc2cc(cnc2N)-c2c(nn(C)c2C#N)CN(C)C(=O)c2ccc(F)cc21  0%
27. C[C@@H](Oc1cc(-c2cnn(C3CCNCC3)c2)cnc1N)c1c(Cl)ccc(F)c1Cl  0%
